Here are results for 100 compounds from PubChem BioAssay AID598 (SRMLSC, 2007).

Hit rate of the full screen: of about 85,000 compounds, about 5,100 (6%) were called active.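 The calls were made as follows: active = viability at or below 40%; inactive = viability above 40%.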 Only a selection was taken, and actives are over-represented in it overall.

This experiment in a line: H69AR cell viability reduction – human, 86K library, primary screen (AID 598).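 Also: multidrug resistant small cell line overexpressing MRP-1 efflux transporter; 100% = mean luminescence of untreated control wells.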 To be noted: H69AR lung tumor viability, ATP luminescence, 72 h; at 10 µM; stronger effect = lower value.
Usually viability stands for a read-out of living cells in per cent, often relative to untreated cells. For `CCOC(=O)C1CCN(C(=O)COc2cc(C)c(Br)c(C)c2)CC1`, the viability was 35.3% (active).
Under `Cc1ccc(-c2cc(C(=O)NCC3CCCO3)c3ccccc3n2)o1` (stereo not given) stands 87.9% (inactive); under `COC(=O)c1cc(NC(=O)C2C3C=CC(C3)C2C(=O)O)cc(C(=O)OC)c1` (stereo not given), 94.8% (inactive); under `c1ccc(Nc2nc(N3CCOCC3)c3ccccc3n2)cc1`, 95.8% (inactive).
The value for `COc1ccccc1-n1nnnc1S(=O)(=O)Cc1ccc(Cl)cc1` was 1.36% (active).
Under `CCN(CC)CCn1c(=S)[nH]c2ncccc2c1=O` stands 101% (inactive); under `C=CCn1c(N)c(C(=O)OCC(C)C)c2nc3ccccc3nc21`, 93.2% (inactive); under `COC(=O)CSc1nc2c(c(C3CC=CCC3)c1C#N)CCC2` (stereo not given), 65.3% (inactive).
For the compound `Cc1ccc2cc(CCNC(=O)c3c(-c4ccccc4Cl)noc3C)c(=O)[nH]c2c1`, the viability was 86.2% (inactive).
Under `COC(=O)c1cccc(N(C(=O)c2ccco2)C(C(=O)NC2CCCC2)c2ccco2)c1` (stereo not given) stands 32.4% (active); under `CCOC(=O)c1ccc(N2C(=O)CC(N(C)Cc3ccccc3)C2=O)cc1` (stereo not given), 93.7% (inactive).
The value for `CC(C)N1C(=S)SC(C)(C)C1n1oc(=O)n(-c2ccc(Cl)c(Cl)c2)c1=O` (stereo not given) was 97.1% (inactive); that for `CCn1c(=O)cc(O)c2ccccc21` was 83.1% (inactive).
The value for `Oc1c(CN2CCN(c3ccc(F)cc3)CC2)cc(Cl)c2cccnc12` was 5.07% (active); that for `Cn1c(=O)c2c(nc(N3CCCCCC3)n2CC(=O)c2ccc(Br)cc2)n(C)c1=O` was 46.8% (inactive); that for `O=C(OC1CCCCC1=O)c1cccc(S(=O)(=O)NCc2ccccc2)c1` (stereo not given) was 68.2% (inactive).
Turning to `c1ccc(-c2noc(-c3cccs3)n2)nc1`, the viability was 70.6% (inactive).
The value for `COC(=O)c1cc2nc(-c3ccccc3)cc(C(F)(F)F)n2n1` was 90.6% (inactive).
Turning to `Cc1[nH]n(-c2cccc(Cl)c2)c(=O)c1-c1ccc(Cl)cc1`, the viability is 109% (inactive).
Under `Cc1ccc(N(CC(=O)Nc2cccc(N(C)S(C)(=O)=O)c2)S(C)(=O)=O)cc1` stands 85.4% (inactive).
Under `COc1ccc(C2=NOC(C(=O)NCc3ccco3)C2)cc1OC` (stereo not given) stands 28.7% (active).
Under `Cc1ccc(CCN2CC(C(=O)O)CC2=O)cc1` (stereo not given) stands 91.7% (inactive).
`Cc1cccc(NC(=O)/C(=C\c2ccco2)NC(=O)c2ccccc2)c1`: the viability was 85.2% (inactive).
Turning to `CCOC(=O)CN1C(=O)C(O)(CC(=O)c2ccccn2)c2ccccc21` (stereo not given), the viability is 46.4% (inactive).
As to `CC1(C)Cc2c(C#N)c(SCc3nc4ccccc4[nH]3)nc(N3CCOCC3)c2CO1`, the viability is 37.1% (active).
For the compound `COC(=O)CCSc1cc([N+](=O)[O-])cc2c1c(C1OCCS1)nn2-c1ccccc1` (stereo not given), the viability was 98.2% (inactive).
The value for `CCCCn1c(SCC(=O)N2CCC(C(=O)OCC)CC2)nc2cc(S(N)(=O)=O)ccc21` was 48.4% (inactive); that for `O=C(COC(=O)c1ccc(Oc2ccccc2)cc1)Nc1nnc(-c2ccccc2)o1` was 58.7% (inactive); that for `O=C(NCc1ccccc1)C1CCCN(S(=O)(=O)c2cccs2)C1` (stereo not given) was 95.6% (inactive).
Under `c1ccc2c(c1)C(=NC1CCCCC1)NC2=NC1CCCCC1` stands 15.9% (active).
Under `CCn1c(CNC(=O)c2ccccc2)nnc1SCC(=O)N1CCN(c2ccccc2)CC1` stands 90.4% (inactive); under `Cc1ccc(S(=O)(=O)NCCN2CCOCC2)cc1C`, 100% (inactive); under `CCCCCCNCCn1cnc2c(N)ncnc21`, 105% (inactive).
In the case of `C=C(C)CSc1nnc(-c2ccc(C)cc2)n1N`, the viability was 99.4% (inactive).
Consider `CCC(=O)NCCc1nc2ccccc2n1CC`, for which the viability was 95.2% (inactive).
The value for `O=C(CSCc1c(F)cccc1Cl)NCC1CCCO1` (stereo not given) was 90.5% (inactive); that for `Cc1nc(NCCN)c(C#N)c2c1COC(C)(C)C2` was 85% (inactive).
For the compound `C=C(C)CNC(=S)/N=c1\scc(C)n1CC`, the viability was 91.2% (inactive).
Under `CCc1c(C)sc(NC(=O)c2cccs2)c1C(N)=O` stands 99.7% (inactive); under `CCN(c1ccccc1)S(=O)(=O)c1ccc(NC(=O)C(C)(C)C)cc1`, 34.8% (active); under `COc1ccc(C(=O)N(Cc2ccc(N(C)C)cc2)C2CCS(=O)(=O)C2)cc1` (stereo not given), 80.1% (inactive).
In the case of `Cc1nn(CC(=O)Nc2ccc3c(c2)nc(CN2CCCCC2)n3C)c(=O)c2ccccc12`, the viability was 104% (inactive).
Under `CCCCCCc1cc2cc(-c3nnc(-c4cccc(OC)c4)o3)c(=O)oc2cc1O` stands 2.32% (active).
Under `O=C(NCCCn1ccnc1)Nc1ccc(Cl)cc1Cl` stands 93.2% (inactive); under `COc1ccc2c(Cl)c(C(=O)NCc3ccco3)sc2c1`, 91.4% (inactive).
The value for `Cc1ccccc1OCCC(=O)Nc1c(C)n(C)n(-c2ccccc2)c1=O` was 91% (inactive); that for `CC(C)n1c(-c2cccs2)nc2ccccc21` was 89.8% (inactive).
Regarding `Cc1cc(C(=O)Nc2ccccc2N2CCOCC2)c2ccccc2n1`, the viability is 67.9% (inactive).
Under `C=CCn1c(SCC(=O)NCc2ccccc2)nnc1-c1cc(Br)ccc1O` stands 87.8% (inactive).
Take `O=C(Nc1ccc(Sc2ccc(Br)cc2)cc1)c1ccco1`: the viability was 54.3% (inactive).
Take `O=C(CSCc1ccccc1)N1CCc2ccccc21`: the viability is 84.8% (inactive).
Take `Nc1ccc(-c2nnc(-c3ccc(-c4ccccc4)cc3)o2)cc1`: the viability is 55% (inactive).
The value for `O=C(Nc1cc(N2CCOCC2)ncn1)NC1(C(F)(F)F)Oc2ccc(Cl)cc2O1` (stereo not given) was 29.6% (active); that for `CCOC(=O)C1CCCN(C(=O)CN(c2ccc(OC)cc2)S(=O)(=O)c2c(C)noc2C)C1` (stereo not given) was 78.5% (inactive).
Under `CCn1c2ccccc2c2cc(NC(=S)N3CCOCC3)ccc21` stands 20.1% (active).
Consider `Cc1ccc(SCC(=O)Nc2ncc(C)s2)cc1`, for which the viability is 94.5% (inactive).
With `CC(C)CC(N=C1NC(C)(C)Cc2ccccc21)C(=O)O` (stereo not given), the viability is 108% (inactive).
Turning to `Cc1ccccc1NC(=O)Cc1nnc(SCC(=O)N2CCN(c3ccccc3)CC2)n1C`, the viability was 94% (inactive).
Take `Cc1cc(N/C=C\C(=O)c2ccc(Cl)c(Cl)c2)no1`: the viability was 84.8% (inactive).
Under `CC(C)(C)C1CCc2c(sc3nc(SCC(N)=O)nc(N)c23)C1` (stereo not given) stands 2.44% (active).
Regarding `Cc1ccc(C)c(N2C(=O)CS/C2=N\NC(=O)c2ccccc2Cl)c1`, the viability is 101% (inactive).
As for `O=C(Cn1c(-c2cscn2)nc2ccccc21)Nc1ccc(Cl)cc1`, the viability was 72.9% (inactive).
Regarding `CCn1c(COc2ccc(OC)cc2)nnc1SCC(=O)Nc1cc(OC)ccc1OC`, the viability was 71.4% (inactive).
In the case of `CCCn1c(C(Cc2ccccc2)NC(=O)COC)nc2ccccc21` (stereo not given), the viability is 92.9% (inactive).
Under `Cn1c(C(=O)NCCN2CCc3ccccc3C2)cc2c(=O)[nH]c3ccccc3c21` stands 61.7% (inactive); under `O=C(Nc1cccc(NC(=O)c2ccco2)c1)c1cnccn1`, 87.2% (inactive); under `CCOC(=O)C1CCN(C(c2cc3cc(C)cc(C)c3[nH]c2=O)c2nnnn2C2CCCCC2)CC1` (stereo not given), 6.09% (active).
With `Cc1ccc(OCC(=O)Nc2ccc(-c3nnc(-c4ccco4)o3)cc2)cc1`, the viability is 90.5% (inactive).
The value for `COC(=O)c1[nH]c2ccc(Br)cc2c1NC(=O)Oc1ccccc1` was 80.6% (inactive).
Regarding `COc1ccccc1NC(=O)C1=C(C)Nc2nnnn2C1c1cccc(Br)c1` (stereo not given), the viability was 45.1% (inactive).
Under `CC1CCc2c(sc(NC(=O)c3ccc(Cn4cc(Br)cn4)o3)c2C(N)=O)C1` (stereo not given) stands 101% (inactive); under `O=C(c1cc2sccc2n1Cc1ccc(F)cc1)N1CCc2ccccc21`, 76% (inactive).
`CCCCc1nnc(NC(=O)CSc2nc(C)cc(=O)[nH]2)s1`: the viability is 92.2% (inactive).
Under `CCN(CC)C(=O)CSc1nc2ccccc2o1` stands 91.7% (inactive).
Under `CCC/C(O)=C1\C(=O)CC(C)(C)CC1=Nc1ccccc1OC` stands 28.2% (active).
Under `Cc1cccc(-c2nc3c(c(SCC(=O)N4CCOCC4)n2)CCCC3)c1` stands 70.3% (inactive).
For `Cc1ccc(CNC(=O)COc2ccc(S(=O)(=O)NC(C)C)cc2)cc1`, the viability was 98.1% (inactive).
The value for `CCCNC(=O)N1CCN(C(=O)NCCC)CC1` was 104% (inactive); that for `CSc1nc(N)c(C#N)c(-c2ccccc2Cl)c1C#N` was 21.8% (active).
Regarding `Nc1ccc(C(=O)OCC(=O)NC2CCCc3ccccc32)cc1[N+](=O)[O-]` (stereo not given), the viability was 63.4% (inactive).
The value for `COc1ccc(-c2nnco2)cc1OC` was 107% (inactive).
Under `COc1cc(C(=O)N(Cc2ccc(N(C)C)cc2)C2CCS(=O)(=O)C2)cc(OC)c1OC` (stereo not given) stands 80.1% (inactive); under `CCc1c(O)cc2n(c1=O)-c1ccccc1C2(C)C`, 91.5% (inactive).
The value for `CCOC(=O)c1cc2cc(-c3c(C(=O)OCC)oc4cc(O)cc(O)c4c3=O)ccc2o1` was 16.6% (active); that for `O=S(=O)(NCC1OCCc2ccccc21)c1ccccc1` (stereo not given) was 87.1% (inactive).
Regarding `O=C(OC1CCOC1=O)c1ccc(-c2nc3ccccc3s2)s1` (stereo not given), the viability is 92.7% (inactive).
Under `O=S(=O)(O)c1nc2ccccc2n1Cc1ccc(Cl)cc1` stands 86.1% (inactive); under `CCOC(=O)C1=C(CN2CCc3ccccc32)NC(=O)NC1c1ccc(Cl)cc1` (stereo not given), 48.1% (inactive).
For the compound `CN1CCN(CCCNC(=O)c2cc3c(=O)oc4ccccc4c3s2)CC1`, the viability is 87.3% (inactive).
Take `Clc1cccc(-c2nc3nc4ccccc4nc3n2Cc2ccco2)c1`: the viability was 34.4% (active).
On to `CCCSc1nc2c(c(=O)[nH]c(=O)n2C)n1CCc1ccccc1`, for which the viability is 74% (inactive).
Turning to `CCCCCOC(=O)c1ccc(N2C(=O)C3C4C=CC(C4)C3C2=O)cc1` (stereo not given), the viability was 95.1% (inactive).
Under `O=C1C(Cl)=C(N2CCOCC2)C(=O)N1c1ccccc1` stands 86.6% (inactive); under `COc1ccccc1NC(=O)/C=C/C(N)=O`, 2.11% (active).
The value for `COc1ccc(C2C(C(C)=O)=C(O)C(=O)N2c2nccs2)cc1` (stereo not given) was 106% (inactive).
Take `O=C(c1cn(-c2ccccc2)nc1-c1cccnc1)N1CCCCC1`: the viability was 90.8% (inactive).
The value for `CC(Sc1nc2ccccc2c(=O)n1Cc1ccco1)C(=O)c1ccccc1` (stereo not given) was 77.2% (inactive); that for `CCCCNS(=O)(=O)c1ccc(S(=O)(=O)n2cnc3ccccc32)cc1` was 88.8% (inactive); that for `CCn1c(=O)c(=O)n(CC)c2cc(S(=O)(=O)N3CCc4ccccc43)ccc21` was 27.2% (active).
The value for `O=C(COC(=O)C12CC3CC(CC(C3)C1)C2)NCc1ccco1` was 83.8% (inactive).
